# Test results as given in PMC11062922 (Nature Chemical Biology, 2023).
# Read-outs that look alike come from different tables or passages of the source.
# Key:
# Design in all cases: species or system human, MV4-11 + K-562 + COLO205 + SK-N-BE2 + OVCAR-8
# [1] = tested on: ACVR2B; conditions: read-out: apparent Kd, compound concentrations: 100 nM and 1000 nM (sheet 'Samples'), n = 1
# [2] = tested on: FLT3; conditions: read-out: apparent Kd, n = 1
# [3] = tested on: FLT4; conditions: read-out: apparent Kd; compound concentrations: 100 nM and 1000 nM (sheet 'Samples'), CATDS: 0.63854178875025103; n = 1
# [4] = tested on: PDGFRB; conditions: read-out: apparent Kd; compound concentrations: 100 nM and 1000 nM (sheet 'Samples'), CATDS: 0.185767501667575; n = 1
# [5] = tested on: ACVR1; conditions: read-out: apparent Kd, n = 1
# [6] = tested on: CDK9; conditions: read-out: apparent Kd; compound concentrations:100 nM and 1000 nM (sheet 'Samples'); n = 1
# [7] = tested on: CSNK2A1;CSNK2A3; conditions: read-out: apparent Kd; compound concentrations:100 nM and 1000 nM (sheet 'Samples'); n = 1
# [8] = tested on: CSNK2A2; conditions: read-out: apparent Kd; compound concentrations:100 nM and 1000 nM (sheet 'Samples'); n = 1
# [9] = tested on: ERBB3; conditions: read-out: apparent Kd, n = 1
# [10] = tested on: GSK3A; conditions: read-out: apparent Kd; compound concentrations:100 nM and 1000 nM (sheet 'Samples'); n = 1
# [11] = tested on: GSK3B; conditions: read-out: apparent Kd; compound concentrations:100 nM and 1000 nM (sheet 'Samples'); n = 1
# [12] = tested on: ICK; conditions: read-out: apparent Kd; compound concentrations:100 nM and 1000 nM (sheet 'Samples'); n = 1
# [13] = tested on: NLK; conditions: read-out: apparent Kd; compound concentrations:100 nM and 1000 nM (sheet 'Samples'); n = 1
# [14] = tested on: PIM2; conditions: read-out: apparent Kd; compound concentrations:100 nM and 1000 nM (sheet 'Samples'); n = 1
# [15] = tested on: TAOK1; conditions: read-out: apparent Kd; compound concentrations:100 nM and 1000 nM (sheet 'Samples'); n = 1
# [16] = tested on: TNIK; conditions: read-out: apparent Kd; compound concentrations:100 nM and 1000 nM (sheet 'Samples'); n = 1
# [17] = tested on: AKT1; conditions: read-out: apparent Kd; compound concentrations: 100 nM and 1000 nM (sheet 'Samples'), CATDS: 8.7869055703498899E-2; n = 1
# [18] = tested on: AKT2; conditions: read-out: apparent Kd; compound concentrations: 100 nM and 1000 nM (sheet 'Samples'), CATDS: 9.9123908030557498E-2; n = 1
# [19] = tested on: DDR2; conditions: read-out: apparent Kd; compound concentrations: 100 nM and 1000 nM (sheet 'Samples'), CATDS: 9.6979339213766697E-2; n = 1
# [20] = tested on: MAP2K1; conditions: read-out: apparent Kd; compound concentrations: 100 nM and 1000 nM (sheet 'Samples'), CATDS: 9.3485581268639997E-2; n = 1
# [21] = tested on: NCL; conditions: read-out: apparent Kd; compound concentrations: 100 nM and 1000 nM (sheet 'Samples'), CATDS: 9.6162289206332394E-2; n = 1
# [22] = tested on: NNT; conditions: read-out: apparent Kd; compound concentrations: 100 nM and 1000 nM (sheet 'Samples'), CATDS: 0.104881561069948; n = 1
# [23] = tested on: RIOK2; conditions: read-out: apparent Kd; compound concentrations: 100 nM and 1000 nM (sheet 'Samples'), CATDS: 9.3979230016613804E-2; n = 1
# [24] = tested on: ACVR1B; conditions: read-out: apparent Kd; compound concentrations:100 nM and 1000 nM (sheet 'Samples'); n = 1
# [25] = tested on: MAPK14; conditions: read-out: apparent Kd; compound concentrations:100 nM and 1000 nM (sheet 'Samples'); n = 1
# [26] = tested on: MAPKAPK2; conditions: read-out: apparent Kd; compound concentrations:100 nM and 1000 nM (sheet 'Samples'); n = 1
# [27] = tested on: PRKD2; conditions: read-out: apparent Kd; compound concentrations:100 nM and 1000 nM (sheet 'Samples'); n = 1
# [28] = tested on: DDR1; conditions: read-out: apparent Kd; compound concentrations:100 nM and 1000 nM (sheet 'Samples'); n = 1
# [29] = tested on: DDX3X;DDX3Y; conditions: read-out: apparent Kd; compound concentrations:100 nM and 1000 nM (sheet 'Samples'); n = 1
# [30] = tested on: MAPK10; conditions: read-out: apparent Kd; compound concentrations:100 nM and 1000 nM (sheet 'Samples'); n = 1
# [31] = tested on: MAPK9; conditions: read-out: apparent Kd; compound concentrations:100 nM and 1000 nM (sheet 'Samples'); n = 1
# [32] = tested on: BCR; conditions: read-out: apparent Kd; compound concentrations: 100 nM and 1000 nM (sheet 'Samples'), CATDS: 0.117591173693898; n = 1
# [33] = tested on: EPHA1; conditions: read-out: apparent Kd; compound concentrations: 100 nM and 1000 nM (sheet 'Samples'), CATDS: 0.1160485900451; n = 1
# [34] = tested on: GAK; conditions: read-out: apparent Kd; compound concentrations: 100 nM and 1000 nM (sheet 'Samples'), CATDS: 9.8647992016736893E-2; n = 1
# [35] = tested on: JAK2; conditions: read-out: apparent Kd; compound concentrations: 100 nM and 1000 nM (sheet 'Samples'), CATDS: 0.147380455866959; n = 1
# [36] = tested on: RET; conditions: read-out: apparent Kd; compound concentrations: 100 nM and 1000 nM (sheet 'Samples'), CATDS: 0.12743524996908201; n = 1
# [37] = tested on: RIPK2; conditions: read-out: apparent Kd; compound concentrations: 100 nM and 1000 nM (sheet 'Samples'), CATDS: 0.19291932694362501; n = 1
# [38] = tested on: RIPK3; conditions: read-out: apparent Kd; compound concentrations: 100 nM and 1000 nM (sheet 'Samples'), CATDS: 8.1688105237549893E-2; n = 1
# [39] = tested on: SIK2; conditions: read-out: apparent Kd; compound concentrations: 100 nM and 1000 nM (sheet 'Samples'), CATDS: 9.6722651513250199E-2; n = 1
# [40] = compound concentrations:100 nM and 1000 nM (sheet 'Samples')
compound,measurement,setting,value
CC(=O)Nc1ccc(COc2ccc(Nc3ccnc4cc(-c5ccccn5)ccc34)cc2)cc1.Cl [GW440148A],potency estimated from few doses,[1]; CATDS: 0.26489055890019297,482 nM
same,potency estimated from few doses,"[2]; compound concentrations: 100 nM and 1000 nM (sheet 'Samples'), CATDS: 0.189547770315381",1250 nM
same,potency estimated from few doses,[3],88.5 nM
same,potency estimated from few doses,[4],1340 nM
O=C(Nc1n[nH]c2nc(-c3ccc(O)cc3)ccc12)C1CC1 [SB-710363],potency estimated from few doses,[5]; [40],1210 nM
same,potency estimated from few doses,[6],2300 nM
same,potency estimated from few doses,[7],2320 nM
same,potency estimated from few doses,[8],1270 nM
same,potency estimated from few doses,[9]; [40],1710 nM
same,potency estimated from few doses,[2]; [40],1530 nM
same,potency estimated from few doses,[10],61.7 nM
same,potency estimated from few doses,[11],147 nM
same,potency estimated from few doses,[12],1130 nM
same,potency estimated from few doses,[13],1440 nM
same,potency estimated from few doses,[14],1330 nM
same,potency estimated from few doses,[15],1130 nM
same,potency estimated from few doses,[16],1630 nM
COc1ccc(C)c(Nc2ccnc(Nc3ccc(-c4cnc[nH]4)cc3)n2)c1.Cl [GW784041A],potency estimated from few doses,"[5]; compound concentrations: 100 nM and 1000 nM (sheet 'Samples'), CATDS: 0.125244350144667",1190 nM
same,potency estimated from few doses,[1]; CATDS: 0.106004759644949,1600 nM
same,potency estimated from few doses,[17],2370 nM
same,potency estimated from few doses,[18],1820 nM
same,potency estimated from few doses,[19],1910 nM
same,potency estimated from few doses,"[9]; compound concentrations: 100 nM and 1000 nM (sheet 'Samples'), CATDS: 0.104926252845552",1630 nM
same,potency estimated from few doses,[20],2060 nM
same,potency estimated from few doses,[21],1940 nM
same,potency estimated from few doses,[22],1630 nM
same,potency estimated from few doses,[23],2040 nM
Nc1nc(-c2cccc(Cl)c2)c(-c2ccc3ncccc3n2)s1 [GW780159X],potency estimated from few doses,[24],1.63 nM
same,potency estimated from few doses,[25],1440 nM
same,potency estimated from few doses,[26],1000 nM
same,potency estimated from few doses,[27],815 nM
same,potency estimated from few doses,[16],2040 nM
CNc1ncc2cc(Oc3ccc(F)cc3F)c(=O)n(C)c2n1 [RO5083957-000],potency estimated from few doses,[24],853 nM
same,potency estimated from few doses,[28],958 nM
same,potency estimated from few doses,[29],1740 nM
same,potency estimated from few doses,[30],1750 nM
same,potency estimated from few doses,[25],618 nM
same,potency estimated from few doses,[31],1640 nM
same,potency estimated from few doses,[26],843 nM
same,potency estimated from few doses,[13],1800 nM
Fc1cc(Cl)ccc1Nc1ccnc2cc(-c3ccc(CN4CCSCC4)o3)ccc12 [GW560106X],potency estimated from few doses,[1]; CATDS: 8.8140626462379107E-2,1650 nM
same,potency estimated from few doses,[32],830 nM
same,potency estimated from few doses,[33],853 nM
same,potency estimated from few doses,[34],1220 nM
same,potency estimated from few doses,[35],547 nM
same,potency estimated from few doses,[36],710 nM
same,potency estimated from few doses,[37],357 nM
same,potency estimated from few doses,[38],2080 nM
same,potency estimated from few doses,[39],1290 nM
